Data published in the supplement of paper PMC10849652.
About 7,900 targets were measured; listed, in parts, are those with a hit and a random draw of the rest. About 0.6% of all pairs of compound and target were hits. Unmarked numbers belong to inactive results.

compound: Cc1nc(Nc2n[nH]c3c2CN(C(=O)N[C@H](CN(C)C)c2ccccc2)C3(C)C)c2sccc2n1; assay: log2 fold change, soluble protein after heating vs DMSO (PISA); higher = thermal stabilisation; K562 cells, 10 uM, 30 min; active = over 0.2 and 3.5 SD of the protein, either way, in both replicates (recomputed)
How it was run: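 Soluble protein was defined as the supernatant after 21,000xg for 90 min. It came from K562 cells at 2×10^6 cells/mL given 10 μM compound for 30 min, heated in aliquots for 3 min across 48°C-58°C, pooled, and extracted in PBS with 0.5% NP-40 at 4°C, and was quantified by TMTpro 16plex LC-MS/MS with equalised channel sums. Thermal stability against control samples, from duplicates, is reported as log2 fold change.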

Sequence of UniProt Q68DK7 (Q68DK7 whole entry, looked up): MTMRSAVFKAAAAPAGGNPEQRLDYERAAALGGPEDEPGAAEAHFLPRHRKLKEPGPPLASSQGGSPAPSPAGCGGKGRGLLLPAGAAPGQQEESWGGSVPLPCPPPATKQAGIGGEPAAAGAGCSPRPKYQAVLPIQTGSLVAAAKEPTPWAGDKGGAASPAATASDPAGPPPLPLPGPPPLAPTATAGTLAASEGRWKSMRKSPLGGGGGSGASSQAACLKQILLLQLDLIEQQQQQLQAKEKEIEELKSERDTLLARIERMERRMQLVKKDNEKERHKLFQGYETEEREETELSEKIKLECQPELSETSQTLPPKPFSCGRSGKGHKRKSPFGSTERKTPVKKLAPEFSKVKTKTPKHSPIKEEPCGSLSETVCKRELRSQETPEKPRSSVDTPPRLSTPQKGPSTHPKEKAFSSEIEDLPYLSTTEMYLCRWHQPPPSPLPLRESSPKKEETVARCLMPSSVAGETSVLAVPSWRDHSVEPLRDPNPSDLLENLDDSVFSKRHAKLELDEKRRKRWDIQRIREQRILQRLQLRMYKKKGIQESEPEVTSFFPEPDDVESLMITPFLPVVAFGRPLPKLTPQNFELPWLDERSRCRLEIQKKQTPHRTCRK
Sequence of UniProt Q69YL0 (Q69YL0 whole entry, looked up): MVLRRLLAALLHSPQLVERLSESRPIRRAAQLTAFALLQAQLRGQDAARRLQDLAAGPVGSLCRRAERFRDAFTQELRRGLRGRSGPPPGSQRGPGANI
Sequence of UniProt Q9H6N6 (Q9H6N6 whole entry, looked up): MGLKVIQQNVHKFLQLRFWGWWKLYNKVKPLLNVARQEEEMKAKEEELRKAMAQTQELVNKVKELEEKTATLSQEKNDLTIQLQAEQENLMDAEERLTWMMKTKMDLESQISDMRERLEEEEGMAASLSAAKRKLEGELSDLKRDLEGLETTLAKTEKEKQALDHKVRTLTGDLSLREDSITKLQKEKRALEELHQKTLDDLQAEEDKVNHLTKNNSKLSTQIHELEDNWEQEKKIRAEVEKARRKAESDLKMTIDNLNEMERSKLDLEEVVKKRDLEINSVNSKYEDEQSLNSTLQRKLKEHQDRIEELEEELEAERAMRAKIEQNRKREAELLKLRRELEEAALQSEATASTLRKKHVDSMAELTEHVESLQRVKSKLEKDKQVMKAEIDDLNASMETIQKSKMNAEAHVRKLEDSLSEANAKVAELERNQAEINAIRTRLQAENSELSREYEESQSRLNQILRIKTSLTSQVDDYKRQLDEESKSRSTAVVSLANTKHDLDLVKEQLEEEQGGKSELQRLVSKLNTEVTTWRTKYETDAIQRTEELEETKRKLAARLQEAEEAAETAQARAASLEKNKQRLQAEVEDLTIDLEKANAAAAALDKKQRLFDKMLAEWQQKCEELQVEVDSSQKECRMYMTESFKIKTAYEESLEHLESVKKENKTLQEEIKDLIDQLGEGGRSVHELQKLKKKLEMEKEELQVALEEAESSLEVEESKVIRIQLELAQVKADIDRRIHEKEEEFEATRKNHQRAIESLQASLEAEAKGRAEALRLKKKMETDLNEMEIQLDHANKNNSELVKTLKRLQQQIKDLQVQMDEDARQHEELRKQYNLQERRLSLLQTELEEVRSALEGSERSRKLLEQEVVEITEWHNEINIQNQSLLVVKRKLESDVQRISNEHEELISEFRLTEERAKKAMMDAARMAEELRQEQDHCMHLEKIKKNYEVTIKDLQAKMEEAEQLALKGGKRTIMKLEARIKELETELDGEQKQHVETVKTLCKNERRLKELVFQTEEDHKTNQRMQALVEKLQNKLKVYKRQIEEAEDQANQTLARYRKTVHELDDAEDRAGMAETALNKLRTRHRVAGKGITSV
Sequence of UniProt Q96H55 (Q96H55 whole entry, looked up): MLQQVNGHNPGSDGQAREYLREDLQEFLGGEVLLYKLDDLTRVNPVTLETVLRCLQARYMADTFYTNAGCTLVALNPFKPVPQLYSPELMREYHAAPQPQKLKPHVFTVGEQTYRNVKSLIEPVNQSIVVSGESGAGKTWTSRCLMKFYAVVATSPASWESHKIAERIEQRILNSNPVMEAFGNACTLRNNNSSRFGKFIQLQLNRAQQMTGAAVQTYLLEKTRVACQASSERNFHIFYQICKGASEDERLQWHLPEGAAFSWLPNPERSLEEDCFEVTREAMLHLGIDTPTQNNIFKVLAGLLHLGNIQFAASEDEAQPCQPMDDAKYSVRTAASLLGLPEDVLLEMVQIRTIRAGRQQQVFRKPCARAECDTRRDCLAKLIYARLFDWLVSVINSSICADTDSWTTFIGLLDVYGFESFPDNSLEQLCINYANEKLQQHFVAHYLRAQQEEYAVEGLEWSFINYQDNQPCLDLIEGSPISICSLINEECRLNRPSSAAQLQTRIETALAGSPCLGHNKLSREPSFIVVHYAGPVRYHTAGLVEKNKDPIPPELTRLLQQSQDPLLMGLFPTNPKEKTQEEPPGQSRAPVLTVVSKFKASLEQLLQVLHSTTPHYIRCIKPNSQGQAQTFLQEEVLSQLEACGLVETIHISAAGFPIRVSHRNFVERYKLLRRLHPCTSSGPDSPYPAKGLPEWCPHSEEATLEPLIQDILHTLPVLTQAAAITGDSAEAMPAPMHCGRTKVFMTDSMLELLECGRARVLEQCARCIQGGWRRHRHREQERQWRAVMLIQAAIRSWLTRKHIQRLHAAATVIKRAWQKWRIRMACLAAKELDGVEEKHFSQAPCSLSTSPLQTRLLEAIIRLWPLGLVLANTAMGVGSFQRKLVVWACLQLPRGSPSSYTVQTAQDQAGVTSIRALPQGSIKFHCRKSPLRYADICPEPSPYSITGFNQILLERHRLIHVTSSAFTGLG
Sequence of UniProt P40261 (P40261 whole entry, looked up): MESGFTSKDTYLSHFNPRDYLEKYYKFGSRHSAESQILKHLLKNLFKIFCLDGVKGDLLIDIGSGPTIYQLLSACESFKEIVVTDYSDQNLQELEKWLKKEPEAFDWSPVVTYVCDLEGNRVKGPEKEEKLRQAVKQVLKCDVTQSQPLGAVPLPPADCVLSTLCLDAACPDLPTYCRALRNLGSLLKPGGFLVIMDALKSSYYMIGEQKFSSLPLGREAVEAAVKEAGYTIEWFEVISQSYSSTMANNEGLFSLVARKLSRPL
Sequence of UniProt Q8N5F7 (Q8N5F7 whole entry, looked up): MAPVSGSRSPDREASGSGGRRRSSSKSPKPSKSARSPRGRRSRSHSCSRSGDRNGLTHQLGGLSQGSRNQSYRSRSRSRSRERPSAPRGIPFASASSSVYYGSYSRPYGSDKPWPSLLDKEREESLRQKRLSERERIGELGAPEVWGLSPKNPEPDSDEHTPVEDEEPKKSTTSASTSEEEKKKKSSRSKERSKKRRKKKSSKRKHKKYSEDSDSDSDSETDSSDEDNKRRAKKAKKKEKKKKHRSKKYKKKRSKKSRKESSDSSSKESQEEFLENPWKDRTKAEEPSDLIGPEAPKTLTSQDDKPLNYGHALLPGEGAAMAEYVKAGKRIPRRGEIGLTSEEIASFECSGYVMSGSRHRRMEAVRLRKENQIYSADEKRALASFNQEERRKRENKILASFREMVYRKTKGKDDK
Sequence of UniProt Q9UH92 (Q9UH92 whole entry, looked up): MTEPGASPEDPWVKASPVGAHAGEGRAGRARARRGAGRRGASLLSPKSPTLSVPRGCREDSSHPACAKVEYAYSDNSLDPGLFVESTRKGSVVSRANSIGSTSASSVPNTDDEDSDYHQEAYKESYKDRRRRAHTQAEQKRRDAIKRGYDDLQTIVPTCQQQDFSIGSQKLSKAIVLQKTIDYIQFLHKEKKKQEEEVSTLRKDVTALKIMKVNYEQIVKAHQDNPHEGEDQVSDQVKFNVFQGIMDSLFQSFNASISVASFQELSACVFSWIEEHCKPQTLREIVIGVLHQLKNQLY
Sequence of UniProt O75438 (O75438 whole entry, looked up): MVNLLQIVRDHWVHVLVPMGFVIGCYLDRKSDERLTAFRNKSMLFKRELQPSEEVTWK
Sequence of UniProt O60361 (O60361 whole entry, looked up): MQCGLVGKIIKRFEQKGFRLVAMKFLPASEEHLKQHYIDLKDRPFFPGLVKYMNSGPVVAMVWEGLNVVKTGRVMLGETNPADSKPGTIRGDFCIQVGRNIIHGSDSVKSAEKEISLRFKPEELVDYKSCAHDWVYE
Sequence of UniProt Q9H019 (Q9H019 whole entry, looked up): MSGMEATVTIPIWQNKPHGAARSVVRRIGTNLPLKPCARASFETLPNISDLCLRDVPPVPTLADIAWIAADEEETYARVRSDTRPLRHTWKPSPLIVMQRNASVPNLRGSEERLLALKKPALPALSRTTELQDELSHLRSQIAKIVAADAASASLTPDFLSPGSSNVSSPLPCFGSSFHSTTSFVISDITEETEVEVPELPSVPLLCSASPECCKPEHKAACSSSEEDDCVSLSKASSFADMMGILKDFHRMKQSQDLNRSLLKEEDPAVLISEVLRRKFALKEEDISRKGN
Sequence of UniProt P25208 (P25208 whole entry, looked up): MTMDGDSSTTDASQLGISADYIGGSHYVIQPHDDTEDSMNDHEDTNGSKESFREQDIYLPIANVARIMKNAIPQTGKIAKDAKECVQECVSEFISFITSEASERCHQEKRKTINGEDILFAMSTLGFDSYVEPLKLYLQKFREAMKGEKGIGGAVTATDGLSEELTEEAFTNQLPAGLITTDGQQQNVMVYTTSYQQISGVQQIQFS
Sequence of UniProt Q86TA1 (Q86TA1 whole entry, looked up): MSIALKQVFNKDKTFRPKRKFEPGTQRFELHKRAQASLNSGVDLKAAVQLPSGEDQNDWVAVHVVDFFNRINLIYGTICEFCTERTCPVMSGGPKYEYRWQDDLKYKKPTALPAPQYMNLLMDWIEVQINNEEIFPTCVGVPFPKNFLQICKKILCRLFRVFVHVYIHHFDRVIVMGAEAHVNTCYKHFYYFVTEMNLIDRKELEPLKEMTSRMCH
Sequence of UniProt P48645 (P48645 whole entry, looked up): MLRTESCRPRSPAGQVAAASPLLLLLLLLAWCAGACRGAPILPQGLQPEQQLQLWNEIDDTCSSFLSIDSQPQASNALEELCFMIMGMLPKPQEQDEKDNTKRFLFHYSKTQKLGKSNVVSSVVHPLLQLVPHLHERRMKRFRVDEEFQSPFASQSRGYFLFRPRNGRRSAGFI

| Target | log2 fold change |
| --- | --- |
| NMU (UniProt P48645) | -0.022 |
| NIPSNAP3B (UniProt Q9BS92) | 0.01 |
| NFYB (UniProt P25208) | -0.067 |
| MYLK (UniProt Q15746) | 0.147 |
| NAP1L1 (UniProt B7Z9C2) | -0.002 |
| NAGPA (UniProt Q9UK23) | 0 |
| NNMT (UniProt P40261) | 0.005 |
| NKAP (UniProt Q8N5F7) | -0.792 (active) |
| MMADHC (UniProt Q9H3L0) | -0.173 |
| OGFOD2 (UniProt Q6N063) | -0.007 |
| OVCA2 (UniProt Q8WZ82) | -0.326 |
| NUP160 (UniProt Q12769) | -0.136 |
| NPM3 (UniProt O75607) | 0.062 |
| P4HA2 (UniProt O15460) | 0.04 |
| NA, A0A494C071 | 0.329 |
| MOB2 isoform 3 (UniProt Q70IA6) | -1.47 (active) |
| MT-ND2 (UniProt P03891) | 0.018 |
| NRDC isoform 2 (UniProt O43847) | -0.023 |
| NA, A0A2R8Y3M9 | -0.091 |
| MRFAP1 (UniProt Q9Y605) | -0.064 |

| Target | log2 fold change |
| --- | --- |
| NCBP2AS2 (UniProt Q69YL0) | 0.045 |
| OAT (UniProt P04181) | -0.021 |
| MON1A (UniProt Q86VX9) | -0.056 |
| NDFIP1 (UniProt Q9BT67) | 0.354 |
| NME2P1 (UniProt O60361) | -0.014 |
| MOB3B (UniProt Q86TA1) | -0.397 |
| MYO19 (UniProt Q96H55) | -0.045 |
| MYH16 (UniProt Q9H6N6) | 0.062 |
| ORC5 (UniProt O43913) | -0.001 |
| MSL1 (UniProt Q68DK7) | 0.068 |
| NDUFB1 (UniProt O75438) | 0.009 |
| NUMBL (UniProt Q9Y6R0) | -0.136 |
| NELFCD (UniProt Q8IXH7) | -0.003 |
| MTFR1L (UniProt Q9H019) | -0.32 |
| NUP98 (UniProt P52948) | -0.062 |
| NECTIN2 isoform 2 (UniProt Q92692) | -0.016 |
| MRPS16 (UniProt Q9Y3D3) | 0.009 |
| MLX (UniProt Q9UH92) | -0.01 |
| OPHN1 (UniProt O60890) | 0.051 |
